Screens as filed in PubChem.
A selection: hits, their analogues and other compounds. The true share with any hit is near 1.4%.
PfHsp40 yeast: rescue of PfHsp40-mediated yeast toxicity. AID 504582. growth rescue, % at 12.5 µM. 340,000 tested, 0.68% active. S. cerevisiae expressing PfHsp40, growth rescue, ATP luminescence; in the data active = growth rescue above about 28%, passing the limit was not always enough; inconclusive = no clear call, values can overlap the other calls;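 note: yeast W303a lacking pdr1 and pdr3 grown in galactose medium; growth measured after three days at 30 °C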
BJeLR viability: BJeLR cell viability loss | AID 1554 | BJeLR (HRASV12) viability, CellTiter-Glo ATP luminescence, 48 h | 300,000 tested, 0.17% active | inhibition, % (concentration not given with the values); in the data active = inhibition above about 50%; inconclusive = no clear call, values can overlap the other calls
PrP UTR inh: inhibition of PrP 5' UTR reporter expression; 340,000 tested, 0.35% active; inhibition, % (no concentration beside the values); cell-based PrP 5' UTR mRNA reporter, plate reader; in the data active = inhibition above about 52%; note: 0 = median of the neutral control wells
Sa ugtP lethal: kills S. aureus RN4220 lacking UgtP; S. aureus RN4220 ugtP deletion, OD600 growth, 16 h; growth inhibition, % (test concentration not listed); 330,000 tested, 0.54% active; AID 1259309; in the data active = growth inhibition above about 68%;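 note: plate controls were untreated wells for no effect and antibiotic for full effect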
Yp Topo-I inh: blocks Yersinia pestis topoisomerase I activity. Y. pestis Topo-I cleavage product accumulation, plate reader. activity, % at 10 µM. 360,000 tested, 0.064% active; in the data active = activity above about 50%, passing the limit was not always enough; inconclusive = no clear call, values can overlap the other calls
RN4220 kill: kills Staphylococcus aureus RN4220; S. aureus RN4220 growth, OD600, 16 h; inhibition, % (test concentration not listed); 330,000 tested, 0.33% active; in the data active = inhibition above about 85%;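 note: plate controls were untreated cells for no effect and reference antibiotic for full effect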
The depositor's hits bear a star.

How did O=C(N/N=C/c1coc2ccccc2c1=O)c1cc(Br)ccc1O do in these assays?
PfHsp40 yeast: 89*; BJeLR viability: -17; PrP UTR inh: -16; Yp Topo-I inh: 5

Results for Cc1nc2ccc(Cl)cc2c(=O)n1-c1ccc([N+](=O)[O-])cc1 ?
PfHsp40 yeast: 0; BJeLR viability: -5; PrP UTR inh: -14; Sa ugtP lethal: 9; Yp Topo-I inh: -3; RN4220 kill: 3

How did O=C1OC(c2ccccc2)=NC12CC2c1ccc(Cl)cc1 (stereo not drawn) do in these assays?
PfHsp40 yeast: 255*; BJeLR viability: 0; PrP UTR inh: -14; Sa ugtP lethal: 3; Yp Topo-I inh: 8; RN4220 kill: -1

How did O=C1CCCCC=CCC(CC(=O)N(CCO)Cc2ccccc2)C(=O)N2CCCC2CO1 (stereo not drawn) do in these assays?
Sa ugtP lethal: 4; RN4220 kill: 4

What do the screens show for `CCCN1C(=O)/C(=C/c2ccc(C)s2)SC1=Nc1ccc(OC)cc1`?
PfHsp40 yeast: -1; BJeLR viability: 9; PrP UTR inh: -1; Yp Topo-I inh: -11

Results for O=[N+]([O-])c1cccc(CN2C[C@@]34C=CC(CC3S2(=O)=O)O4)c1 (stereo partly drawn) ?
Sa ugtP lethal: 1; RN4220 kill: 1

How did Cc1cccc(OCC(=O)Nc2ccc(C(=O)NCc3cccnc3)cc2)c1 do in these assays?
BJeLR viability: 55*

What do the screens show for `COc1ccc(NC(=O)N(C)CC2Oc3ccc(NC(=O)Nc4ccc5c(c4)OCO5)cc3C(=O)N(C(C)CO)CC2C)cc1` (stereo not drawn)?
Sa ugtP lethal: 1; RN4220 kill: 3

What do the screens show for `Cc1oc2c(c1C(=O)O)C(=O)c1ccccc1C2=O`?
PfHsp40 yeast: -1; BJeLR viability: -1; PrP UTR inh: -48; Sa ugtP lethal: 8; Yp Topo-I inh: 7; RN4220 kill: 13

What do the screens show for `Cc1ccc(S(=O)(=O)N2CCOC23CCN(C(=O)c2cc(Cl)ccc2Cl)CC3)cc1`?
PfHsp40 yeast: 91*; BJeLR viability: 3; PrP UTR inh: -13; Sa ugtP lethal: -7; Yp Topo-I inh: 21; RN4220 kill: -5

What do the screens show for `CCCOc1ccc(C(O)=C2C(=O)C(=O)N(CCCn3ccnc3)C2c2cccs2)cc1` (stereo not drawn)?
Sa ugtP lethal: 1; RN4220 kill: 4

Results for COc1cccc(/C=C/c2ccc3cccc(O)c3n2)c1 ?
PfHsp40 yeast: 35*; BJeLR viability: 24; PrP UTR inh: -46; Sa ugtP lethal: -20; Yp Topo-I inh: 11; RN4220 kill: 5

What do the screens show for `Cc1ccc(-c2cc(-c3cccc(F)c3)n[nH]2)c(O)c1`?
PfHsp40 yeast: 66*; BJeLR viability: -13; PrP UTR inh: -140; Sa ugtP lethal: 58; Yp Topo-I inh: -13; RN4220 kill: -13

Results for CCOc1cccc(/C=N/Nc2ccc(S(=O)(=O)N(CC)CC)cn2)c1O ?
PfHsp40 yeast: 0; BJeLR viability: 52*; PrP UTR inh: 29; Yp Topo-I inh: 1

How did S=C(NCCCCc1ccccc1)NCc1ccccc1 do in these assays?
PfHsp40 yeast: 55*; BJeLR viability: -1; PrP UTR inh: 2; Sa ugtP lethal: 7; Yp Topo-I inh: 13; RN4220 kill: -6

Results for Fc1ccc(NC(=S)Nc2ccc(F)c(Cl)c2)cc1Cl ?
PfHsp40 yeast: -2; BJeLR viability: 9; PrP UTR inh: -16; Sa ugtP lethal: 97*; Yp Topo-I inh: -12; RN4220 kill: 108*

What do the screens show for `CN1CC(=O)N2C3c4ccccc4OCC3C(c3ccccc3)[C@]2(C)C1=O` (stereo partly drawn)?
Sa ugtP lethal: 4; RN4220 kill: 3

Results for COc1ccc(C2CC(=O)C=C(c3ccc(-c4ccccc4)c(F)c3)C2)cc1OC (stereo not drawn) ?
Sa ugtP lethal: 6; RN4220 kill: 8

Results for CO/N=C/CC(=O)c1ccc(-c2ccccc2)cc1 ?
PfHsp40 yeast: -1; BJeLR viability: -7; PrP UTR inh: -24; Yp Topo-I inh: 6

Results for CN(C)CCSc1nc(-c2ccccc2)nc2c1CCCC2 ?
BJeLR viability: -5; Sa ugtP lethal: 2; Yp Topo-I inh: 5; RN4220 kill: 2

What do the screens show for `COc1ccc(Br)c(C(=O)OCC(=O)N2CCC(Cc3ccccc3)CC2)c1`?
PfHsp40 yeast: 27*; PrP UTR inh: 5; Sa ugtP lethal: 0; Yp Topo-I inh: -1; RN4220 kill: -1

Results for CN(CC(=O)Nc1ccccc1Oc1ccccc1)Cc1ccccc1F ?
PfHsp40 yeast: 3; BJeLR viability: 6; PrP UTR inh: -8; Sa ugtP lethal: -10; Yp Topo-I inh: 60*; RN4220 kill: 3

Results for COC(=O)[C@]1(CC(C)C)NC(c2ccc(-c3ccc(C(C)=O)cc3)cc2)C2C(=O)N(C)C(=O)C21 (stereo partly drawn) ?
Sa ugtP lethal: -11; RN4220 kill: -2

Results for O=[N+]([O-])c1ccc(C=NNc2cc(Cl)nc(-c3ccccc3)n2)cc1 ?
Sa ugtP lethal: 4; RN4220 kill: 1

Results for O=S(=O)(c1ccc2c(c1)OCCO2)N1CC2CC1CN2S(=O)(=O)c1c(F)cccc1F (stereo not drawn) ?
Sa ugtP lethal: 1; RN4220 kill: 3

How did CC(C)(C)c1ccc(C(=O)CC(=O)c2cc(Cl)ccc2O)cc1 do in these assays?
PfHsp40 yeast: 0; BJeLR viability: 3; PrP UTR inh: 2; Sa ugtP lethal: 98*; Yp Topo-I inh: 4; RN4220 kill: 100*

Results for N#CC1=C(N)Oc2n[nH]c(-c3ccccc3)c2C12C(=O)Nc1ccccc12 (stereo not drawn) ?
PfHsp40 yeast: -1; BJeLR viability: 3; PrP UTR inh: -23; Sa ugtP lethal: -2; Yp Topo-I inh: 4; RN4220 kill: 24

Results for C=CCn1c(=O)c(C(=O)Nc2cccnc2)c(O)c2ccccc21 ?
PfHsp40 yeast: -1; BJeLR viability: -2; PrP UTR inh: -4; Sa ugtP lethal: 61; Yp Topo-I inh: 1; RN4220 kill: 99*

Results for C=CCNc1nc(-c2ccccn2)nnc1-c1ccccc1 ?
PfHsp40 yeast: 354*; BJeLR viability: -26; PrP UTR inh: -53; Sa ugtP lethal: 0; Yp Topo-I inh: -1; RN4220 kill: 31

Results for CN1CCN(C(=O)C2=CC(c3ccc(Br)cc3)CC(OCc3ccc(CO)cc3)O2)CC1 (stereo not drawn) ?
Sa ugtP lethal: -2; RN4220 kill: -4

How did Cc1nnc(N=c2ssnc2Cl)o1 do in these assays?
PfHsp40 yeast: 362*; PrP UTR inh: -20; Yp Topo-I inh: 8

What do the screens show for `COc1cnc(-c2ccccn2)nc1N(C)c1ccccc1`?
PfHsp40 yeast: 183*; BJeLR viability: -5; PrP UTR inh: -3; Yp Topo-I inh: 4

Results for O=C1CCC=CCC(CC(=O)N(CCO)Cc2ccccc2)C(=O)NC(Cc2ccccc2)CO1 (stereo not drawn) ?
Sa ugtP lethal: -1; RN4220 kill: 5
